EWS-Fli block: EWS/Fli-driven NR0B1 reporter inhibitors, primary screen, A673 cells, NR0B1 luciferase, luminescence, MLPCN library | viability-normalised | inhibition, % at 12.6 µM | actives 0.67% (n = 350,000);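 active = mean inhibition of at least 50% after viability correction, with every replicate also passing that limit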;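 also: firefly luciferase signal divided by Alamar Blue viability fluorescence both relative to DMSO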
PAX8 reporter: inhibitors of PAX8-driven TPO luciferase reporter, primary screen, RMG-I cells, single concentration; actives 1.2% (n = 360,000); SteadyGlo, 24 h; inhibition, % at 12.6 µM; AID 652154, 2013;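 active = mean replicate inhibition at least 60% with every replicate also reaching 60%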;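 also: luciferase light reporting Pax8 driven TPO promoter activity; plate controls were median of neutral control wells for no effect and mitoxantrone controls for full effect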
ABHD5-PLIN5 inh: ABHD5-PLIN5 interaction inhibitors, primary screen, cell lysate, split luciferase complementation, luminescence; inhibition, % at 4 µM; Split G. princeps luciferase complementation, 4 h; actives 0.78% (n = 360,000); Perilipin-5 (Homo sapiens) + 1-acylglycerol-3-phosphate O-acyltransferase ABHD5 (Homo …;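 active = inhibition above the mean inhibition across every tested compound plus 3 SD, cut at about 22% in these data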;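 also: 0% = DMSO only wells and the 100% control is not disclosed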
Shn3 inh set2: reduction of Shn3 3'UTR firefly luciferase signal, primary screen, Schnurri-3 inhibitor project, cell-based, Clone20 osteoblasts, set 2; AID 588674, 2011; inhibition, % at 12.5 µM; Clone20 osteoblast Shn3 3'UTR firefly luciferase, 24 h; actives 0.52% (n = 360,000);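 active = mean inhibition of at least 75% with every replicate also reaching 75%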;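 also: 0% = median of neutral control wells and 100% = pilot-screen positive control compound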
Peg3 prom inh: Peg3 promoter-driven luciferase inhibitors, primary screen, cell-based, HeLa, luciferase luminescence; actives 1.7% (n = 360,000); inhibition, % at 20 µM; HeLa PEG-Prom luciferase reporter, overnight;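 active = inhibition of at least 50% at 20 µM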
MITF TRPM1 inh: inhibitors of MITF-dependent TRPM1 promoter reporter, primary screen, cell-based, SK-MEL-5, single point, luciferase. SK-MEL-5 TRPM1 promoter luciferase, 24 h. inhibition, % at 12.5 µM. actives 0.83% (n = 330,000);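 active = mean inhibition across replicates of 60% or more, whatever share of single replicates reaches that level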
ABHD5 PLIN5 conf: ABHD5-PLIN5 interaction inhibitors, confirmation, biochemical, luminescence; shares compounds with ABHD5-PLIN5 inh; inhibition, % at 4 µM; actives 67% (n = 2,200); in the data active = inhibition above about 23%;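 also: 0% = DMSO vehicle wells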
HNF4 split-luc: HNF4 dimerization inhibitors, counter-screen for ABHD5-PLIN5 interaction inhibitor project, biochemical, split-luciferase complementation, luminescence; shares compounds with ABHD5-PLIN5 inh; inhibition, % at 4 µM; actives 77% (n = 2,200);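 active = mean inhibition across replicate wells exceeding the computed hit threshold, cut at about 13% in these data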;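 also: light from luciferase halves that rejoin when HNF4 fusion proteins dimerize; 0% = DMSO only wells and the 100% control is not given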
Target sequence (P41235 whole entry, looked up, the tested form may be a part): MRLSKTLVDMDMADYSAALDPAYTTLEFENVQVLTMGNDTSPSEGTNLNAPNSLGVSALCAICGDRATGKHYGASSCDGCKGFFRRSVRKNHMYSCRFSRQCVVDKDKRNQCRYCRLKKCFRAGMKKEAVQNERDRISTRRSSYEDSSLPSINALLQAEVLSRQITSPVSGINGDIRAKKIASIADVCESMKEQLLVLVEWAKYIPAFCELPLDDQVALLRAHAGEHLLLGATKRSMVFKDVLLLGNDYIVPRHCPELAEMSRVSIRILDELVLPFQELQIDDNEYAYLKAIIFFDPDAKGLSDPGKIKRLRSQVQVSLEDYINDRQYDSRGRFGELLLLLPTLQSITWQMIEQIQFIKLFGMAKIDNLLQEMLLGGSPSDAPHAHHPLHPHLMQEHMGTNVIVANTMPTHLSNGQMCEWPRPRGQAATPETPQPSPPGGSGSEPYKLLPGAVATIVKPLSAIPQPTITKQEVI
Active calls of the source: *; · = not tested or not shown. A selection: hits, their analogues and other compounds. The true share with any hit is near 3%.

SMILES	EWS-Fli block	PAX8 reporter	ABHD5-PLIN5 inh	Shn3 inh set2	Peg3 prom inh	MITF TRPM1 inh	ABHD5 PLIN5 conf	HNF4 split-luc
COc1ccc(/C=N/N2C(=O)CSC2=S)cc1	·	·	-3.2	-9.7	-7.5	-8.6	·	·
CCC(=O)N1CC2(CCN(Cc3ccc(Cl)cc3)CC2)c2c([nH]c3cc(OC)ccc23)[C@H]1CO	-6.7	·	·	·	·	·	·	·
C[C@H]1CCCCO[C@H](CN(C)S(=O)(=O)c2cccs2)[C@@H](C)CN([C@@H](C)CO)C(=O)c2cc(NC(=O)Nc3ccccc3)ccc2O1	2.7	1.8	·	·	·	·	·	·
COc1ccc(/C=C\C(=O)c2c(O)ccc3c(C)cc(=O)oc23)cc1OC	·	·	49.8*	-14.3	42.2	-2.2	74.0*	60.9*
COc1cccc(OC)c1C(=O)Nc1sc2c(c1C(N)=O)CCN(Cc1ccccc1)C2	-7.4	26.8	0.2	-2.7	12.6	3.2	·	·
O=C(NCc1ccco1)/C(=C/c1ccc(C(F)(F)F)cc1)c1nc2ccccc2[nH]1	·	-90.0	18.6	-64.8	-155.7	-17.0	·	·
NC(=O)CCN1CCN(CCOC2Cc3cc(Cl)ccc3Sc3ccccc32)CC1 (stereo not given)	·	·	24.8*	-3.9	8.8	-14.7	22.2*	6.5
COc1ccc(C(=O)OCC(=O)N2CCN(S(=O)(=O)c3ccc(C)cc3)CC2)cc1[N+](=O)[O-]	-3.8	10.4	85.7*	-76.9	15.3	9.5	2.4	7.4
CCOc1ccc(/C=C/[N+](=O)[O-])c2ccccc12	·	·	79.2*	95.0*	99.0*	84.4*	102.5*	108.0*
Cc1ccnc(NC(=O)c2ccc(Cl)c(NC(=O)c3ccccc3C)c2)c1	·	·	-5.0	10.0	-28.9	4.2	·	·
COc1ccc(/C=C2/SC(=S)N(CCC(=O)N3CCN(C)CC3)C2=O)cc1	0.6	-53.0	11.6	-84.2	-9.2	1.9	·	·
Brc1ccccc1OCCNCc1ccccc1	-24.5	-10.5	6.3	-1.9	-63.9	-18.0	·	·
COc1ccccc1-c1cc(C(F)(F)F)nc(S(C)(=O)=O)n1	·	·	43.6*	96.5*	105.5*	91.5*	67.1*	86.5*
CO[C@@H]1CN(C)C(=O)c2ccc(NC(=O)NC(C)C)cc2OC[C@H](C)N(C(=O)C2CCC2)C[C@H]1C	-2.6	·	·	·	·	·	·	·
Oc1c(CN2CCOCC2)cc(CN2CCOCC2)c(O)c1CN1CCOCC1	-6.2	-5.2	55.0*	-6.7	-2.6	8.8	78.7*	108.0*
COc1ccc(C(NC(=O)/C=C/c2ccco2)c2ccc(OC)cc2)cc1	·	-1.3	24.9*	-13.7	-32.9	-1.5	66.1*	46.0*
O=CNc1cc(-c2ccccc2Oc2ccccc2)cn2c(-c3ccc(F)cc3)cnc12	12.6	48.9	5.5	-3.4	24.6	·	·	·
COC(=O)C1=C(C)NC2=C(C(=O)CCC2)C1c1ccc(-c2ccsc2C(=O)OC)o1 (stereo not given)	5.5	3.2	24.1*	-1.2	-8.4	-2.1	8.3	10.2
CCOc1ccc(S(=O)(=O)N(CC(=O)NCc2cccnc2)c2ccc(F)cc2)cc1	6.9	13.2	40.1*	4.7	21.4	8.9	1.2	-5.1
C[C@@H]1CCCCO[C@@H](CN(C)C(=O)Cc2ccccc2)[C@@H](C)CN([C@@H](C)CO)C(=O)c2cc(NS(=O)(=O)c3ccccc3)ccc2O1	-12.8	-7.5	·	·	·	·	·	·
CCOC(=O)c1ccc(N=c2sc(C(=O)OC)cc(=O)n2CCCN2CCOCC2)cc1	-1.6	-24.6	42.4*	-22.7	2.7	-1.3	45.3*	42.3*
CCc1cccc(C)c1NC(=O)COC(=O)CNS(=O)(=O)/C=C/c1ccccc1	·	14.1	3.7	1.0	6.8	4.5	·	·
CCOC(=O)COc1ccc(/C=C/[N+](=O)[O-])c(OCC(=O)OCC)c1	·	·	28.1*	73.2	106.3*	91.5*	62.5*	94.6*
Clc1ccc2nc(-c3ccco3)c(Cc3ccccc3)n2c1	5.2	3.6	55.1*	-18.3	-20.8	·	57.6*	72.4*
O=C(/C=C/c1ccccc1[N+](=O)[O-])c1ccccc1Br	54.4*	77.6*	81.6*	21.6	95.8*	-9.9	98.5*	97.8*
SMILES	EWS-Fli block	PAX8 reporter	ABHD5-PLIN5 inh	Shn3 inh set2	Peg3 prom inh	MITF TRPM1 inh	ABHD5 PLIN5 conf	HNF4 split-luc
Cc1ccc2sc(N(CCCN(C)C)C(=O)c3ccc(Br)s3)nc2c1C	-4.0	0.1	26.8*	-4.4	62.5*	-20.4	15.7	3.1
COc1ccc(C(=O)NCCNc2nc3ccc(C)cc3cc2C#N)cc1OC	10.2	-5.5	85.5*	-2.4	15.4	11.6	-1.5	12.6*
O=C1C(=C(I)I)c2ccccc2-c2ccccc21	58.2*	127.7*	43.3*	97.7*	104.5*	98.8*	101.2*	101.8*
Cc1ccc(C2=NN=C(NC(=O)CSc3nncn3C)SC2)cc1	-5.6	-19.0	44.9*	-3.3	-49.0	-10.7	70.2*	102.1*
CO[C@H]1CN(C)C(=O)c2cc(C#N)ccc2OC[C@H]2O[C@H](CC[C@H]2OC)CCN(C)C(=O)[C@@H]1C	-1.5	-20.6	·	·	·	·	·	·
O=C(O)CCCN1C(=O)/C(=C/c2cn(-c3ccccc3)nc2-c2cccs2)SC1=S	·	5.1	36.6*	-2.5	14.2	-3.2	6.9	9.0
CC(C)CN1C(=S)SC(C)(C)C1n1oc(=O)n(-c2ccccc2)c1=O (stereo not given)	0.4	3.3	-11.3	15.9	12.2	-11.5	·	·
COc1ccccc1-n1nnnc1SCC(=O)NCC1CCCO1 (stereo not given)	3.8	-10.3	0.7	2.1	13.1	-8.7	·	·
O=C(/C(=C/O)N=Nc1ccc(Cl)cc1)c1ccncc1	·	·	37.8*	-19.5	16.6	-7.6	37.7*	-6.5
C/C(=N/Nc1ccnc2cc(Cl)ccc12)c1ccc(O)cc1	0.2	-2.2	-4.4	-10.5	-114.4	-41.8	·	·
Cc1ccc(-n2sc3ccccc3c2=O)cc1	-6.3	-49.5	30.9*	-42.8	-158.1	-23.0	10.1	114.3*
CN(C)CCCN(C(=O)c1ccco1)c1nc2ccc(Br)cc2s1	3.3	-33.7	24.7*	-12.1	50.8*	-27.1	17.3	6.7
C[C@H](CO)N1C[C@H](C)[C@H](CN(C)C(=O)Nc2ccccc2)Oc2c(NC(=O)c3cnccn3)cccc2C1=O	1.4	-1.0	·	·	·	·	·	·

Screening results (PubChem)
